Assay outcomes: PubChem BioAssay, The Scripps Research Institute Molecular Screening Center
TEAD-YAP block = TEAD-YAP interaction inhibition; inhibition, % at 9.12 µM; HEK-TIYL cells, TEAD-Gal4/YAP UAS-luciferase luminescence; 640,000 tested, 1.4% active; in the data active = inhibition above about 32%;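 also: 0% = median of test compound wells and 100% = reference inhibitor wells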
FBW7 activator = activators of human E3 ligase FBW7; AlphaScreen FBW7–phospho-cyclin E peptide binding, activator screen; normalized activity (activation), % at 26.1 µM; Q969H0; 650,000 tested, 0.13% active; in the data active = normalized activity above about 1.9%;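 also: purified mutant Fbw7 with reduced substrate affinity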
Target sequence (Q969H0 whole entry, looked up): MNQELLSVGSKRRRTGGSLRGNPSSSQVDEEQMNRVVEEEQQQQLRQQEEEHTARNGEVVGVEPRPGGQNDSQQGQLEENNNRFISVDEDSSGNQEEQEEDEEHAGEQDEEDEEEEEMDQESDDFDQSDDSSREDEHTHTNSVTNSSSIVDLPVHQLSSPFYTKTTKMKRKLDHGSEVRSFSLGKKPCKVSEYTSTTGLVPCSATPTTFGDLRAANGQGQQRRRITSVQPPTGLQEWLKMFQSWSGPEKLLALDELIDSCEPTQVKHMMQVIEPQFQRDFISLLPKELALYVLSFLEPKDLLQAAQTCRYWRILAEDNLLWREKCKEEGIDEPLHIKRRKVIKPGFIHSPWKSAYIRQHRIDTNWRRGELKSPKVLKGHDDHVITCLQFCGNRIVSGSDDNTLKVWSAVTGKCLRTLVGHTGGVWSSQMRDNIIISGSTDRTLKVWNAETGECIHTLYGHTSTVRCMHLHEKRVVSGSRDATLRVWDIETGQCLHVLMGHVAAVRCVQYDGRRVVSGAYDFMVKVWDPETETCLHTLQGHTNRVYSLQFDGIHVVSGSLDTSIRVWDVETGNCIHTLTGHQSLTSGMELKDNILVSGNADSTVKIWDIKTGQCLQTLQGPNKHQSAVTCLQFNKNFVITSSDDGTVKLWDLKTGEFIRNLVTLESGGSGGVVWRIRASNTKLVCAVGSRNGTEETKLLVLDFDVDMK
GPR151 ag = human GPR151 activation; Q8TDV0; PathHunter beta-arrestin GPR151 cells, luminescence; activation, % at 11.2 µM; 650,000 tested, 1% active; AID 1508602; in the data active = activation above about 4.9%;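 also: 0% = median of compound wells and 100% = cells with positive control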
MITF primary = human MITF inhibition, primary screen; 650,000 tested, 0.91% active; AlphaScreen MITF homodimerization, bead proximity signal; O75030; inhibition, % at 2.6 µM; in the data active = inhibition above about 50%;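 also: 0% = vehicle wells with protein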
GPR151 conf act = human GPR151 activation, confirmation screen; AID 1508609; 6,700 tested, under 10 active; shares compounds with GPR151 ag; GPR151 PathHunter beta-arrestin cells, luminescence, 90 min; % of EA-reagent control over plate median; activation, % at 11.2 µM;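 active = mean percent activation across replicates above the confirmation screen cutoff of 4.91%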
GPR119 counter = GPR119 activation, counter-screen for GPR151 activators; activation, % at 11.2 µM; GPR119 PathHunter beta-arrestin cells, luminescence, 90 min; 0 = compound-well median, 100 = enzyme-acceptor control; shares compounds with GPR151 ag; 6,700 tested, 0.3% active;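 active = mean percent activation in the counterscreen above 29.09%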;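 also: counterscreen on off-target GPR119 to flag nonselective hits from the GPR151 activator screen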
An asterisk follows results filed as active. The list is not random: actives were taken first. Their share in the collection is about 3.5%.

Screening NC(CCCCNC(=O)c1ccccc1)C(=O)O (stereo not given) returned TEAD-YAP block 4.8, FBW7 activator -0.1, GPR151 ag 5.0*, MITF primary 7.1, GPR151 conf act -0.7 and GPR119 counter -9.8.
`CCOC(=O)c1cnn(-c2ccc(Cl)nn2)c1/N=C/N(C)C` gave TEAD-YAP block 0.6, FBW7 activator 0.1, GPR151 ag -0.4 and MITF primary -4.0.
For Cc1nc2c(C(=O)NCc3ccc(F)cc3)c[nH]n2c(=O)c1Cl the results were TEAD-YAP block -2.7, FBW7 activator -0.1, GPR151 ag 9.6*, MITF primary 2.1, GPR151 conf act -0.1 and GPR119 counter 4.6.
`COc1cccc(-c2cc(C(=O)Nn3cnnc3)c3ccccc3n2)c1` gave TEAD-YAP block 11.2, FBW7 activator -0.1, GPR151 ag 5.1*, MITF primary 0.2, GPR151 conf act -0.1 and GPR119 counter 0.9.
Screening Cc1cc(C(C)(C)C)cc(S(=O)(=O)Nc2ccc3c(c2)C(=O)NC3=O)c1C returned TEAD-YAP block -11.3, FBW7 activator 0.2, GPR151 ag 6.2*, MITF primary -12.8, GPR151 conf act -0.5 and GPR119 counter -6.3.
`CC(CNC(=O)c1ccc(F)c2ccccc12)c1ccccc1` (stereo not given) gave TEAD-YAP block -7.1, FBW7 activator 0.0, GPR151 ag 2.5 and MITF primary 1.4.
Screening O=C(COc1ccc(Cl)cc1)NCC(c1ccco1)N1CCOCC1 (stereo not given) returned TEAD-YAP block 12.7, FBW7 activator -0.4, GPR151 ag 6.2*, MITF primary -0.4, GPR151 conf act 1.8 and GPR119 counter 3.4.
Screening O=C(NNc1ccccn1)Nc1ccc(Cl)cc1 returned TEAD-YAP block -7.9, FBW7 activator 0.4, GPR151 ag 6.5*, MITF primary -3.4, GPR151 conf act -0.4 and GPR119 counter 0.1.
Cc1ccc(C)n1-c1nnc(N2CCC(C(=O)NCCc3cccs3)CC2)s1 was read as TEAD-YAP block -9.0, FBW7 activator 0.0, GPR151 ag 1.2 and MITF primary -5.7.
Screening COc1ccc(OC)c(/C=C/C(=O)Nc2ccc(Cl)c(Cl)c2)c1 returned TEAD-YAP block -8.2, FBW7 activator 0.0, GPR151 ag 3.2 and MITF primary -2.3.
For CCCCC1CCC(C(=O)OCC(=O)c2ccc(-c3ccc(Br)cc3)cc2)CC1 (stereo not given) the results were TEAD-YAP block 9.2, FBW7 activator 0.0, GPR151 ag 6.6*, MITF primary 3.9, GPR151 conf act -0.2 and GPR119 counter -4.1.
For O=C(NC1CCCCC1)O/N=C(/c1ccccc1)c1ccncc1 the results were TEAD-YAP block 14.3, FBW7 activator -0.1, GPR151 ag 0.7 and MITF primary 9.6.
`CS(=O)(=O)N1CCN(C(=O)c2cccnc2)CC1` gave TEAD-YAP block 4.8, FBW7 activator 0.1, GPR151 ag 0.7 and MITF primary 8.2.
COc1cccc(CNS(=O)(=O)c2ccc(-c3ncnc4[nH]ccc34)cc2F)c1 was read as TEAD-YAP block -15.1, FBW7 activator 0.1, GPR151 ag 5.0*, MITF primary 27.8, GPR151 conf act 1.1 and GPR119 counter -6.6.
`CCOc1ccc2nc(C(=O)N3CCCCC3)sc2c1` gave TEAD-YAP block -63.0, FBW7 activator -0.1, GPR151 ag 11.3*, MITF primary 4.2, GPR151 conf act -0.7 and GPR119 counter -4.5.
For Cc1ccc(C(=O)O/N=C(\N)CC(N)=O)cc1 the results were TEAD-YAP block 0.6, FBW7 activator -0.3, GPR151 ag -0.5 and MITF primary -3.7.
Screening CCCCN1C(=O)c2cccc3c(N)ccc(c23)C1=O returned TEAD-YAP block -19.7, FBW7 activator 1.0, GPR151 ag 2.0 and MITF primary -21.9.
`O=C(O)c1ccc(-c2cnn(-c3ccccc3)c2)nc1` gave TEAD-YAP block -8.6, FBW7 activator 0.1, GPR151 ag -9.7 and MITF primary 2.6.
CO[C@H]1COC(=O)C/C=C/[C@H](C)[C@@H](OC)COC(=O)[C@@H](C)COC(=O)C/C=C/[C@@H]1C was read as FBW7 activator -0.1, GPR151 ag 6.0*, MITF primary -14.9, GPR151 conf act 0.2 and GPR119 counter 13.6.
c1cnc(SCCCOc2ccc3ccccc3c2)nc1 was read as TEAD-YAP block -41.0, FBW7 activator 0.3, GPR151 ag -0.1 and MITF primary 3.8.
O=C(Nc1nc(-c2ccccc2)cs1)c1ccc(Cl)s1 was read as TEAD-YAP block -27.6, FBW7 activator -0.1, GPR151 ag 1.5 and MITF primary -10.0.
For Cn1ncc2c(N3CCOCC3)nc(NCc3ccco3)nc21 the results were TEAD-YAP block -1.9, FBW7 activator 0.2, GPR151 ag 5.4*, MITF primary 17.2, GPR151 conf act 0.0 and GPR119 counter -2.6.
Screening COc1ccc(-c2nc3ccc(C(=O)NCCc4ccccc4)cc3nc2-c2ccc(OC)cc2)cc1 returned TEAD-YAP block -13.4, FBW7 activator 0.2, GPR151 ag 0.4 and MITF primary 14.8.
`COc1ccc(C)cc1N(CC(=O)NCCC(C)C)C(=O)c1snc(C(N)=O)c1N` gave TEAD-YAP block -2.0, FBW7 activator -0.1, GPR151 ag 11.5*, MITF primary -23.2, GPR151 conf act 1.1 and GPR119 counter 5.2.
Screening CC(C)(C)C1CCc2c(sc3nc(Cc4ccccc4)[nH]c(=O)c23)C1 (stereo not given) returned TEAD-YAP block -0.8, FBW7 activator 0.1, GPR151 ag -0.3 and MITF primary 4.4.
`Cc1c(Cl)cccc1N(CC(=O)Nc1ccc(F)c(Cl)c1)S(C)(=O)=O` gave TEAD-YAP block 5.0, FBW7 activator -0.2, GPR151 ag 5.5*, MITF primary -9.7, GPR151 conf act 1.6 and GPR119 counter -1.8.
Screening CC(Sc1n[nH]c(N)n1)C(=O)OC1CCCCC1 (stereo not given) returned TEAD-YAP block 2.3, FBW7 activator 0.2, GPR151 ag 10.0*, MITF primary 16.4, GPR151 conf act -0.7 and GPR119 counter -3.2.
`COC(=O)C1=C(N)OC2=C(C(=O)CC(C)(C)C2)C1c1ccccc1OCc1ccccc1` (stereo not given) gave TEAD-YAP block -1.7, FBW7 activator 0.0, GPR151 ag 0.9 and MITF primary 9.2.
Screening O=C(NCC1CN(c2ccccc2)C(=O)O1)C1CCCCC1 (stereo not given) returned TEAD-YAP block 9.0, FBW7 activator 0.1, GPR151 ag -1.1 and MITF primary 14.8.
For Cn1c(=O)c2c(nc(NCCO)n2Cc2ccc(Br)cc2)n(C)c1=O the results were TEAD-YAP block 20.8, FBW7 activator 0.0, GPR151 ag 5.5*, MITF primary 5.6, GPR151 conf act 0.7 and GPR119 counter 3.8.
Screening COc1ccc(OCC(=O)N/N=C/c2cc3c(cc2[N+](=O)[O-])OCO3)cc1 returned TEAD-YAP block -6.1, FBW7 activator -0.1, GPR151 ag 10.2*, MITF primary -1.2, GPR151 conf act -0.4 and GPR119 counter -14.7.
COc1ccc(-n2c(C)cc(/C=C3\NC(=O)NC3=O)c2C)cc1 was read as TEAD-YAP block 1.7, FBW7 activator 0.1, GPR151 ag -0.3 and MITF primary 4.2.
